About 83,000 compounds went through this panel and 20% of them were active in at least one assay; those are over-represented in the sample as a whole.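 Each cell line was grown in a 96-well plate and treated with one concentration of compound for 48 hours. Values below 10 were considered active.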 Unmarked numbers belong to inactive results. Activity calls are given as the source filed them.
system: MDA-MB-468 breast; test: NCI-60 one-dose screen, 48 h (100 = growth as untreated, 0 = no growth, -100 = all killed); settings: 10 µM unless noted

| Structure (SMILES) | growth |
| --- | --- |
| O=c1[nH]c2ccc(Br)cc2c2c1C(c1ccc(Cl)cc1)c1c(ncn3nc(-c4ccco4)nc13)O2 (stereo not given) | 85.9% |
| COCCn1c(Nc2ccc(C(=O)NO)cc2)nc2ccccc21 | 63.7% |
| O=C1Nc2ccccc2/C1=C/C(=O)c1ccc(N2CCCCC2)cc1 | 80% |
| CC(=O)/C(Cc1ccccc1)=N/O | 99.1% |
| CC(=O)OC[C@H]1O[C@H](OC(C)=O)[C@H](NC(=O)/C=C/CCl)[C@@H](OC(C)=O)[C@@H]1OC(C)=O | 75.3% |
| CCCCCSc1ccc2nc(NC(=O)OCC)sc2c1 | -10.5% (active) |
| C=CCNc1ccc2c3c(cccc13)C(=O)N(N1C(=O)c3cccc4cccc(c34)C1=O)C2=O | 101% |
| CCOC(=O)C/C(C)=N\O | 98.2% |
| Cc1ccc2c(c1)-c1cc(C)nn1-c1ccc(C#N)cc1O2 | 40.9% |
| O=C1/C(=C/c2ccc(F)cc2)C=C(c2ccccc2)N1CCc1ccccc1 | 72.9% |
| COc1cc(-c2nc(-c3ccccc3)[nH]c2-c2ccnc(NCCCNS(=O)(=O)c3ccc(C)cc3)n2)ccc1F | 79.4% |
| Cc1nc2sc(C(=O)Nc3cccc(Cl)c3C)c(N)c2cc1C(=O)c1ccccc1 | -4.28% (active) |
| Cc1cccc(-c2nc(N(C)c3ccc4ncsc4c3)c3ccccc3n2)n1 | 51% |
| C[C@]12CC[C@@H]3c4cc(OC(F)F)c(OS(N)(=O)=O)cc4CC[C@H]3[C@@H]1CC[C@@H]2O | -24.2% (active) |
| COc1ccc2ncccc2c1Cc1c(OC)ccc2ncccc12 | 8.37% (active) |
| COc1ccc2c(c1)C(=O)c1c-2c(OCCN(C)C)nc2cc(OC)ccc12 | 15.9% |
| CCn1cc(C(=O)N/N=C/c2cccc(F)c2)c(=O)c2cc(F)c(N3CCNC(C)C3)c(F)c21 (stereo not given) | 71.6% |
| COc1ccc(/C=N/NC(N)=S)c(OC)n1 | 86.4% |
| COCCN(C(=O)c1ccc(F)cc1F)c1c(N)n(Cc2ccccc2)c(=O)[nH]c1=O | 87.8% |
| O=C(COc1ccc(-c2nc3ccccc3[nH]2)cc1)N=Nc1c(O)[nH]c2ccccc12 | 34.5% |

| Structure (SMILES) | growth |
| --- | --- |
| C=CC(=O)N1CC2(CCC(n3nc(-c4ccc(Oc5ccccc5)cc4)c4c(N)ncnc43)CC2)C1 | -58.1% (active) |
| CC(C)(C)c1ccc(C(=O)Nc2sc3c(c2C(N)=O)CCC(O)C3)cc1 (stereo not given) | 32.3% |
| CNC1=C(Br)C(=O)c2c(C(=O)OC)c(C)nc(C)c2C1=O | 27.4% |
| COc1cc(NCCCCCNC(C)(C)C)c2ncccc2c1 | -6.36% (active) |
| CCOC(=O)c1csc(-c2ccc(COC(=O)c3ccccc3)o2)n1 | 115% |
| C#Cc1cccc(NC(=O)C2CCCN(C(=O)CCl)C2)c1 (stereo not given) | 66.3% [8.25 µM] |
| COc1cc(C(=O)/C(C)=C/c2c[nH]c3ccccc23)cc(OC)c1OC | 11.4% |
| CCOc1ccccc1NC1=C(Cl)C(=O)c2nc(C)ccc2C1=O | -90.7% (active) |
| CCOC(=O)c1c(C)nc(C)c(C(=O)OCC)c1-c1cccnc1 | 94.8% |
| CCCCOC(=O)c1ccccc1O | 95.7% |
| O=[N+]([O-])c1ccc(N/N=C(\C(=N/Nc2ccc([N+](=O)[O-])cc2[N+](=O)[O-])c2ccccc2)c2ccccc2)c([N+](=O)[O-])c1 | 86.4% |
| O=C(O)c1cn(C2CC2)c2cc(N3CCN(Cc4ccc5ccccc5c4O)CC3)c(F)cc2c1=O | 39.2% |
| Cc1ccc(-c2cc3nc(C(Cl)Cl)nc(-c4ccccc4)n3n2)cc1 | -16.4% (active) |
| O=C(CCN1CCCCC1)c1ccc(Cl)cc1 | 94.3% |
| FC(F)(F)c1cccc(Nc2nc(-c3ccccc3)nc3ncccc23)c1 | -21.7% (active) |
| COc1cccc(/C=N/NC(=O)c2ccccc2N2CCCC2)c1O | 0.775% (active) |
| COc1ccc(Nc2ccnc(N3CCN(c4ccnc5cc(Cl)ccc45)CC3)n2)cc1 | -16% (active) |
| Oc1ccccc1-c1nnc(SCc2ccc(O)c3ncccc23)o1 | 44.4% |
| C#CCOc1cccc(Nc2ncnc3c(NC(=O)C=C)cccc23)c1 | -15.2% (active) |
| Nc1n[nH]c2cccc(C#Cc3cccc(NC(=O)c4cc(F)cc(C(F)(F)F)c4)c3)c12 | 92.2% |
